Test results as given in the supplement of paper PMC6555819.

tested on: PPARg:RXRa DBDmut IVT, anti-RXR (DBD mutation: RXRa K156A/R161A, NR concentration 270 nM, RXRa partner concentration 90 nM); assay: PBM binding z-score (relative to random genomic background probes); higher = stronger binding; sequences stand for … in GC…GCGATTGACAGCGTAGAATGAAGG
In short: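 Binding z-scores take random background probes as their reference. They come from custom Agilent 4×180K protein-binding microarrays incubated 1 h with ligand-free nuclear receptor dimers, with antibodies against each partner (one per run) detecting binding. Scanned fluorescence was regression-normalized.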

| Sequence | PBM binding z-score |
| --- | --- |
| CGTACTAGGTCAAGGACAGTGAATCTCCGCACGC | 7.55 |
| AGAATGAGGTTATACGTAGATCAGGGAAGAAAGT | 4.01 |
| CCTTACGGGTCACTGACACGTTATAGCATTTGGA | 3.57 |
| CGAACTATGTCATTGACAGGACAGTGAATAGTAA | 3.29 |
| AGAACGAGGGCAATGAATTGATAGCACGGGTGGC | 3.39 |
| TCTTGTAGATCAAAGGTTAAGGAAGCCGAAGCCT | 2.14 |
| GCTCACGGGTCAAAGGTTATAGCATGAATAGAAT | 2.57 |
| ATCTCTAGGTAACAAGTTCTGTGAAAGAGAGGAC | 3.07 |
| GCTCGGAGGACAAGGTCAGAACTTTGTCCGTAGA | -0.664 |
| CCTTACGGATCACTGACAGGTTATAGCATTTGGA | 0.71 |
| ATACCAAGGTGATCGTGAGGTCGTTGGTACTAAC | 0.259 |
| ATCTCTAGGTAACAAGTTCAGTGACAGAGAGGAC | 3.59 |
| TAGCCTAGGTCATTTAGGGGCCAGTATAGAAAGC | 1.79 |
| CGTCCAAGGTCAATGCTAGTTCAGTGAAAGCATT | 2.97 |
| CCTACTGGGGCAAAAAGGTCATTGATGCCGATAA | 4.52 |
| ACAGACAGGTGAGTGAAGGTAACTAAGCTGGACG | 0.098 |
| CAAACTAGGTCAAGTTCAAAGTCGGTTTGTGCCA | 8.65 |
| CAAACTAGGTCAAGAGGTCATAGTCCGCTTCCCG | 8.3 |
| ACAGACAGTTGATGAAGGTAACTCAGGCTATCAT | -0.364 |
| ATCTCTAGGTAAAGATGGTTCAGTGAATGCAAAT | 1.87 |

| Sequence | PBM binding z-score |
| --- | --- |
| TCTAACAGGCCAGAGGGTCACTCAAGAGGTACGG | 1.73 |
| TCTGGCAGGCCAGAGGGTCACTCAAGAGGTACGG | 0.0912 |
| ACGGACAGGTGAGTGAAGGTAACTCAGCTGGACG | 0.373 |
| CCTACTGTGCCACGAAAGGTCATTGATTCAGTGA | 5.18 |
| ATCGAAAGGCCGAGGTGAGTATAGAGAAAGGGAA | -0.777 |
| ATCGAAAGGTCGAGGTGCGTATAGAGAAAGGGAA | -0.194 |
| ACTATTAGTTGAGACGAGGGGAACCGATAGGTTG | 0.452 |
| TCTATTAGTTGATTAGGTCAACCGAAACAGCGGA | 2.89 |
| GCTGCTAGGTCAACTGATGGTCAGCTTAAGCTCG | 5.04 |
| GGAGCGAGGGCATTCGAGTTGATAGCATGGCGAT | 0.18 |
| CAAACTAGGTCACGAAAGGTCAAACTCGAATGAC | 8.89 |
| CCTTACGGATCACGAGGTTATAGCACGACGAGCG | 0.221 |
| TCAGACAGGTGAAGATAACTCAGGTACGCAGTCG | 2.79 |
| TAGCCTAGGTCATTGGCCCAGTATAGTACGCATC | 1.34 |
| ACTCGCAGGCCAAGGGTCACTCAAGATTAGTCCG | 0.79 |
| CAAACTAGGTCACGAAAGGTCGAAGTCGAATGAC | 8.79 |
| TCTCGGAGGACACGACGGTCAGAGCTTTCCAGAG | 1.2 |
| CCGAGTAGGTTATGGGGCATTCAAGCAACGGTGA | 3.32 |
| TTACCAACGTGAAGGTCGTTGATCCCTCTGTAGA | 0.422 |
| TCTATTAGTTGGAGGGCAACCGACGAGTCCGTTT | 1.97 |
